Several values for one entry are separate records, joined by “and”; a condition that tells them apart may be missing. Equal values may be shown once. Inconclusive results are not listed. A structure can be active in one record and inactive in another. Activity calls are given as the source filed them. The calls were made as follows: active = hit-call score of the fitted dose curve at least 0.9, where 1 is the maximum; inconclusive = response in the unintended direction; inactive = score below 0.9.
biological target: Cellular tumor antigen p53 (Homo sapiens) (UniProt P04637); assay: TOX21_p53_BLA_p5_ratio: Tox21 HCT-116 p53 Agonism Beta-lactamase Assay, Ratio, Phase 5 (AID 2283599)
Sequence (P04637 whole entry, looked up, the tested form may be a part): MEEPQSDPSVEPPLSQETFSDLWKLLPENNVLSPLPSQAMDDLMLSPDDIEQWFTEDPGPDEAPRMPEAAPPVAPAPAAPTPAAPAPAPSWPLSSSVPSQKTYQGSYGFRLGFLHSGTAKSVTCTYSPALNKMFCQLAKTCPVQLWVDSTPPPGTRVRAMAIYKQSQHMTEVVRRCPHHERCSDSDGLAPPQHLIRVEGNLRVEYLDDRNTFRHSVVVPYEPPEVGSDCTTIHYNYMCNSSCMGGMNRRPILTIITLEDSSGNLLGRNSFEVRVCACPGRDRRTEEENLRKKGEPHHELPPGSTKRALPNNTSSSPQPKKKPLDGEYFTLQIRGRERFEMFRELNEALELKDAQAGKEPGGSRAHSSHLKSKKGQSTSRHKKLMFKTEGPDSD
Description: TOX21_p53_BLA_p5 is a cell-based, single-readout assay that uses HCT116, a human intestinal cell line, […] in a 1536-well plate.TOX21_p53_BLA_p5_ratio is an assay readout measuring reporter gene via receptor activity and designed using inducible reporter (beta lactamase induction) detected with GAL4 b-lactamase reporter gene. The signal is derived from the ratio of cleaved (ch2) to uncleaved (ch1) reporter gene substrate used as the measure of target activity.Data from the assay component TOX21_p53_BLA_p5_ratio was analyzed into 1 assay endpoint. This assay endpoint, TOX21_p53_BLA_p5_ratio, was analyzed in the positive analysis fitting direction relative to DMSO as the negative control and baseline of activity. Using a type of inducible reporter, gain-of-signal activity can be used to understand changes in the reporter gene as they relate to the gene TP53. Furthermore, this assay endpoint can be referred to as a primary readout, because this assay has produced multiple assay endpoints and this ratio serves a reporter gene function to understand target activity. To generalize the intended target to other relatable targets, this assay endpoint is annotated to the DNA binding intended target family, where the subfamily is tumor suppressor.
Thawing Method: Place 14 mL of pre-warmed thaw medium into a 15 mL of conical tub. Remove the vial of cells to be thawed from liquid nitrogen and thaw rapidly by placing at 37C in a water bath with gentle agitation for 1-2 minutes. Decontaminate the vial by wiping with 70% ethanol before opening in a biological safety cabinet. Transfer the vial contents drop-wise into 14 mL of thaw medium in a sterile 15-mL conical tub. Centrifuge cells at 900 rpm for 4 minutes and resuspend in thaw medium. Transfer contents to the T75 tissue culture flask containing Thaw Medium and place flask in a humidified 37C/5% CO2 incubator. Switch to growth medium at first passage.Propagation Method: Aspirate medium, rinse once in DPBS, add 0.25% Trypsin/EDTA and swirl to coat the cell evenly. Add an equal volume of Growth Medium to inactivate Trypsin after 2-3 minutes incubation at 37C. Centrifuge cells at 900 rpm for 4 minutes and resuspend in growth medium. Cell should be passage or fed at least twice a week.Assay Protocol: Harvest cells from culture in growth medium and resuspend in assay medium. 2.2 Dispense 4000 cells/5 uL/well into 1536-well black/clear bottom plates using a Multidrop dispenser. After the cells were incubated at 37C for 5 hours, 23 nL of compounds dissolved in DMSO were transferred to the assay plate by a PinTool resulting in a 217-fold dilution. Incubate the plates for 16 hours at 37C, 5% CO2. Add 1 uL of 6X LiveBLAzer FRET B/G (CCF4-AM) Substrate Mixture to each well using a BioRAPTR dispenser and incubate the plates at room temperature for 2 hours. Measure fluorescence intensity at 460 and 530 nm emission and 405 nm excitation by an Envision detector. Data is expressed as the ratio of 460nm/530nm emissions. Add 4 uL of Cell-titer Glo to each well using BioRAPTR and incubate the plates at room temperature for 2 hours. Measure fluorescence intensity by a VewLux plate reader.

Row | Compound | outcome | AC50
1 | CCOP(=S)(OCC)Oc1cc(-c2ccccc2)on1 | inactive | –
2 | COC(=O)C1(O)c2ccccc2-c2ccccc21 | inactive | –
3 | c1ccc2c(c1)OCC(C1=NCCN1)O2 (stereo not given) | inactive | –
4 | ClCOCCl | inactive | –
5 | CC(=O)O[C@H]1C[C@H](O[C@H]2[C@@H](O)C[C@H](O[C@H]3[C@@H](O)C[C@H](OC4CC[C@@]5(C)[C@H](CC[C@@H]6[C@@H]5CC[C@]5(C)[C@@H](C7=CC(=O)OC7)CC[C@]65O)C4)O[C@@H]3C)O[C@@H]2C)O[C@H](C)[C@H]1O[C@@H]1O[C@H](CO)[C@@H](O)[C@H](O)[C@H]1O (stereo not given in full) | inactive | –
6 | CCCCN(N=O)C(=N)N[N+](=O)[O-] | – | 55.2 µM (active)
7 | O=C(O)c1ccccn1 | inactive | –
8 | C=C(Cl)CCl | inactive | –
9 | CC(C)[C@@]1(NC(=O)[C@@H]2C[C@@H]3c4cccc5[nH]cc(c45)C[C@H]3N(C)C2)O[C@@]2(O)[C@@H]3CCCN3C(=O)[C@H](Cc3ccccc3)N2C1=O | inactive | –
10 | COc1cccc(C(=O)CCN[C@@H](C)[C@H](O)c2ccccc2)c1 | inactive | –
11 | O=C1c2ccccc2C(=O)C1C(=O)C(c1ccccc1)c1ccccc1 | inactive | –
12 | COc1ccc2c(c1)C13CCCC[C@@H]1C(C2)N(C)CC3 (stereo not given in full) | inactive | –
13 | CCC(=O)OC1(c2ccccc2)CCN(C)CC1 | inactive | –
14 | CCCC(C)(COC(N)=O)COC(=O)NC1CC1 (stereo not given) | inactive | –
15 | c1csc(C2(N3CCCCC3)CCCCC2)c1 | inactive | –
16 | O=C(N[C@@H]1N=C(c2ccccc2F)c2cccc3c2N(CC3)C1=O)c1cc2ccccc2[nH]1 | inactive | –
17 | CCCC[N+]1(C)CCCC1 | inactive | –
18 | O=C(OCCN1CCCCC1)C(O)(c1ccccc1)c1ccccc1 | inactive | –
19 | CCOC(=O)COc1ccc(Cl)cc1Cl | inactive | –
20 | CCCCCCCCCCCC#N | inactive | –

Row | Compound | outcome | AC50
21 | N#CC(c1ccccc1)c1ccccc1 | inactive | –
22 | CCCCC/C=C\C/C=C\C/C=C\C/C=C\CCCC(=O)NCC(=O)O | inactive | –
23 | c1ccc2c(c1)[nH]c1cnccc12 | inactive | –
24 | CCCCCCBr | inactive | –
25 | COc1ccc(C=O)cc1O | inactive | –
26 | CCCCCN(C)CCC(O)(P(=O)(O)O)P(=O)(O)O | inactive | –
27 | O=C(O)CC[N+](=O)[O-] | inactive | –
28 | CC(C)[C@@H](C(=O)O[C@@H](C#N)c1cccc(Oc2ccccc2)c1)c1ccc(Cl)cc1 | inactive | –
29 | CC(C)c1ccc(O)cc1 | inactive | –
30 | Oc1ccc(Cl)c(Cl)c1 | inactive | –
31 | Nc1ccccc1C(=O)Oc1ccc2ccccc2c1 | – | 83.5 µM (active)
32 | C=CCOC(C)=O | inactive | –
33 | C[C@@H](Cc1ccccc1)NCCC(c1ccccc1)c1ccccc1 | inactive | –
34 | C=CCC1(C(C)CCC)C(=O)N=C(S)NC1=O (stereo not given) | inactive | –
35 | O=[N+]([O-])c1cc([N+](=O)[O-])c2ccccc2c1 | inactive | –
36 | C=CCN(C1=NCCN1)c1c(Cl)cccc1Cl | inactive | –
37 | C=CCOC(Cn1ccnc1)c1ccc(Cl)cc1Cl (stereo not given) | inactive | 79.4 µM (active) and 77.2 µM (active)
38 | O=C(O)CBr | inactive | –
39 | Clc1ccc(C(Cl)(Cl)Cl)cc1Cl | inactive | –

From PubChem BioAssay (EPA / NIEHS)
